A selection: hits, their analogues and other compounds. The true share with any hit is near 1.4%.
RXFP1 antag = blocks the human relaxin receptor RXFP1; Q9HBX9; HEK293-RXFP1, relaxin-stimulated cAMP HTRF, 30 min; active compounds read low; activity change, negative = inhibition, % at 57.5 µM; 350,000 compounds, 0.59% hits;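 active = activity change of -60% or lower, but not beyond a set lower limit; inconclusive = change between -60% and -40%, or beyond the set limit; inactive = change above -40%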
KCNH2 WT inh = inhibitors of human wildtype KCNH2 potassium channel; AID 720551; 340,000 compounds, 0.37% hits; Q12809; U2OS, BacMam KCNH2, thallium flux FluxOr; active compounds read low; activity change, % at 1.84 µM;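 active = maximum activity change below -70%; inconclusive = maximum activity change between -70% and -50%; inactive = maximum activity change above -50%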
Target sequence (Q12809 whole entry, looked up): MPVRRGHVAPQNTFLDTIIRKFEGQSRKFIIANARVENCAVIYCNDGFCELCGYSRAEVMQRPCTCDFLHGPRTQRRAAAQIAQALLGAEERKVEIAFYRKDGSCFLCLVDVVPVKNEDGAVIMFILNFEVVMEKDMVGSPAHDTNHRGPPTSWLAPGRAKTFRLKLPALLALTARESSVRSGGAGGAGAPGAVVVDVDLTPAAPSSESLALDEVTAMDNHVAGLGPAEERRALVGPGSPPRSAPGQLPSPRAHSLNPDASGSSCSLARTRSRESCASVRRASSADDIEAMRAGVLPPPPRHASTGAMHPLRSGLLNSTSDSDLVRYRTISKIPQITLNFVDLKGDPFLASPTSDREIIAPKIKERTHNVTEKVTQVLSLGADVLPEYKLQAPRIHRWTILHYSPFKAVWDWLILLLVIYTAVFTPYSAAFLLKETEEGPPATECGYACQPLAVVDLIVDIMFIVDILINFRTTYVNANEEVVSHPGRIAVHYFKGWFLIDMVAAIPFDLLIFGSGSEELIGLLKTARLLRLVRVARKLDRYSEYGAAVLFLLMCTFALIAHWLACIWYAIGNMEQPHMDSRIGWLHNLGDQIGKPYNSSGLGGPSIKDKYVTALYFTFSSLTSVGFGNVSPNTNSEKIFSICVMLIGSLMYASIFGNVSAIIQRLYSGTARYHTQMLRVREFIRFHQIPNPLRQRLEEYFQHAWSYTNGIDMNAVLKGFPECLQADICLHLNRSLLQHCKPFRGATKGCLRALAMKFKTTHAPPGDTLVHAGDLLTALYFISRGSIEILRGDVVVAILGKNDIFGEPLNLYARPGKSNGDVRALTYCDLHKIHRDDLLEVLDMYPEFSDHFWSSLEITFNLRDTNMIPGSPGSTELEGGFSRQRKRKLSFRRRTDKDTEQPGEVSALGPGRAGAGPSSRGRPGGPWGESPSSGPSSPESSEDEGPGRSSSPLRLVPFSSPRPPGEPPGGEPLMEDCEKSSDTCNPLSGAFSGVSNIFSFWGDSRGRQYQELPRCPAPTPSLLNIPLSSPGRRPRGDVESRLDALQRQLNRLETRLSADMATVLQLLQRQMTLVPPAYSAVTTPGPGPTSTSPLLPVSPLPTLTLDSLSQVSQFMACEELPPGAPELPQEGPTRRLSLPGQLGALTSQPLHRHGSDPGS
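U2OS cells were transduced with wild-type KCNH2 virus (2.03 x 10^8 / mL) for 4 h at room temperature, then cultured overnight at 37 C. Thallium flux was read with FluxOr dye. Rate constants were normalized to DMSO controls.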
PTHR1 agonist = agonists of human PTHR1 parathyroid hormone receptor. Potency, µM (doses to about 115 µM), most hits filed as activators. AID 743266. 410,000 compounds, 0.075% hits. HEK293 GP2 PTHR1 cells, GloSensor cAMP luminescence, 1 h; also: nearly all actives have a fitted effect of over 55% in size
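HEK-293-derived GP2 cells expressing PTHR1 and a GloSensor cAMP reporter, 3,000/well, plated overnight, given luciferin plus IBMX (each 0.5 mM as added) for 1 h at 37 °C, then compound for 1 h at 37 °C. Luminescence was read after 15 min at room temperature.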
KCNH2 3.1 block = blocks the human KCNH2 3.1 channel isoform. U2OS KCNH2 3.1, thallium flux FluxOr; active compounds read low. activity change, % (tested at about 1.8 µM). 340,000 compounds, 0.95% hits;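 active = maximum activity change below -70%; inconclusive = maximum activity change from -70% to -50%; inactive = maximum activity change above -50%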;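 also: thallium influx rate constant from kinetic fluorescence after stimulation buffer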
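Thallium flux read-out: FluxOr dye with Red40 quencher in HBSS/HEPES, 45 min at RT. Rate constants from kinetic reads were normalized to positive and negative DMSO controls. Cells: U2OS virally expressing the 3.1 isoform.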
GRP78 ERSR act = inducers of ER stress response in human glioma cells; U87-MG GRP78 promoter luciferase reporter, 16 h; 420,000 compounds, 0.02% hits; Potency, µM, most hits filed as activators; also: series mostly up to about 76 µM; nearly all actives have a fitted effect of over 35% in size
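Stably transfected U87-MG glioma cells carrying a GRP78-based luciferase sensor; 16 h compound incubation. Luminescence end-point read 10 min after Bright-Glo addition at room temperature.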
RXFP1 agonist = RXFP1 (human) receptor agonism. Q9HBX9. HEK293T-RXFP1 cAMP TR-FRET, 30 min; response scale: percent of porcine relaxin response, buffer zero. Potency, µM (top dose mostly 57.5 µM), hits mostly activators. 370,000 compounds, 0.3% hits; also: nearly all actives have a fitted effect of over 60% in size
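cAMP rise read by TR-FRET after 30 min, 37C compound exposure (up to 58 uM) in RXFP1-transfected HEK293 cells with Ro 20174 present. EC50 from Hill-equation fits, with 29 nM porcine relaxin as 100% and buffer as basal.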
Large screens that a line does not name were inactive. Unless noted, calls follow the shape of the dose curve; as a rule, active = well fitted curve in the direction sought with a large enough effect; inconclusive = small, poorly fitted or top-dose-only effect, or another doubt; inactive = no such curve, though single readings can be large; an effect the other way counts as inactive or inconclusive.

O=C(CN(C(=O)c1csnn1)c1ccc(Cl)cc1)NC1CCCC1	none
CC(N)(Cc1ccc(O)c(O)c1)C(=O)O (stereo unspecified)	none (no result: RXFP1 antag, KCNH2 WT inh, PTHR1 agonist, KCNH2 3.1 block, RXFP1 agonist)
COC(=O)C(C)Oc1cc(OC(C)C(=O)OC)c2c(C)c(Cl)c(=O)oc2c1 (stereo unspecified)	GRP78 ERSR act 40µM
COc1ccc(-n2c(=S)[nH]c3cc(C(=O)NCc4cccnc4)ccc3c2=O)c(OC)c1	RXFP1 antag -71
S=C(NCc1ccccn1)Nc1ccc(Cl)cc1	KCNH2 WT inh -199, KCNH2 3.1 block -196
O=S(=O)(c1ccc(Br)cc1)N1CCCN(Cc2ccccc2F)CC1	none
Nc1[nH]n2c(=O)cc(-c3ccccc3)nc2c1N=Nc1ccc(S(N)(=O)=O)cc1	none
C/C(=N\NC(=O)CSc1nc2ccccc2o1)c1ccc(O)cc1	none
COc1ccc(C(=O)c2cn[nH]c2-c2cc(C)ccc2O)cc1	none
Cc1nn(C)c(C)c1CNC(=O)c1cc2n(n1)C(C(F)(F)F)CC(c1cccs1)N2 (stereo unspecified)	none
COc1ccc2ccccc2c1/C=N/Nc1cccc(C(=O)O)c1	none
CCOC(=O)C1(CCOc2ccccc2)CCN(Cc2cc(OC)c(O)c(OC)c2)CC1	KCNH2 3.1 block -77
COc1cc(NC(=O)CCc2c(C)nc3nc(-c4cc(OC)cc(OC)c4)nn3c2C)cc(OC)c1	none (no result: RXFP1 antag, KCNH2 WT inh, KCNH2 3.1 block)
Nc1c(C(=O)NCC2CCCO2)sc2nc3c(c(-c4ccco4)c12)CC/C3=C\c1ccco1 (stereo unspecified)	RXFP1 antag -102
O=C(CCCn1c(=S)[nH]c2ccsc2c1=O)NCc1ccco1	RXFP1 antag -78
O=[N+]([O-])c1cc2c(c(CSc3ncccn3)c1)OCOC2	RXFP1 agonist 14µM
CCOc1ccccc1C(=O)N(Cc1ccco1)Cc1ccccc1F	none (no result: KCNH2 WT inh, KCNH2 3.1 block)
OC1(c2ccc(Cl)cc2)CCN(Cc2cn[nH]c2-c2ccc(F)cc2)CC1	KCNH2 3.1 block -88
O=C(N/N=C/c1ccc(N2CCOCC2)c([N+](=O)[O-])c1)c1ccc(F)cc1	none
CCc1cc(-c2n[nH]c(=S)n2-c2cccc(C)c2)cs1	none
Cc1ccccc1OCC(O)CN1CCN(C)CC1 (stereo unspecified)	none
Cc1ccc(CNC(=O)CCCCCn2c(=O)c3sccc3n(CC(=O)Nc3ccc(C)c(F)c3)c2=O)cc1	RXFP1 agonist 32µM (no result: KCNH2 WT inh, KCNH2 3.1 block, GRP78 ERSR act)
CCOC(=O)C1(CCOc2ccccc2)CCN(Cc2ccc(OC)c(COC)c2)CC1	KCNH2 3.1 block inconclusive
O=C(CSc1n[nH]c(=O)n1C1CC1)Nc1ccc(F)c(Cl)c1	RXFP1 antag -78 (no result: RXFP1 agonist)
COc1ccccc1C(=O)Nc1ccc(C(=O)/C=C/c2cccs2)cc1	KCNH2 3.1 block -82.6 (no result: RXFP1 antag)
CC1CCCN(c2nc3c(c(=O)[nH]c(=O)n3C)n2Cc2ccccc2Cl)C1 (stereo unspecified)	none (no result: RXFP1 antag)
Cc1ccc(Cl)c(OCCCCN(C)Cc2ccccc2)c1	none
Cc1c(/C=N\NC(=O)C2(C)CC2(Cl)Cl)cnn1C (stereo unspecified)	none (no result: RXFP1 antag)
N#CCC(=O)N/N=C/c1ccc(Cl)cc1	KCNH2 3.1 block -73
COc1cccc(NC(=O)c2cc3ccccc3oc2=O)c1	KCNH2 WT inh -76
O=C(NCc1ccc(F)cc1)N1[C@H]2CC[C@@H]1C=C(c1ccc(F)cc1OCc1ccccc1)C2	none (no result: RXFP1 agonist)
COc1ccc(CCN(C)CC(O)COc2c(C)ccc(C)c2C)cc1OC (stereo unspecified)	KCNH2 3.1 block inconclusive (no result: KCNH2 WT inh)
O=C(c1ccc(F)cc1)N1CCC2(CC1)NCCc1[nH]cnc12	none
CC(C)N(Cc1nc(-c2ccc(Cl)cc2)no1)C(=O)/C=C/c1ccccc1	none (no result: RXFP1 antag)
O=C(CN1CCN(C/C=C/c2ccccc2)CC1)NCc1ccccc1	KCNH2 3.1 block -91 (no result: KCNH2 WT inh)
COC(=O)c1ccc(-c2cccc3c2OC(CNC(=O)c2ccc4c(c2)OCCO4)C3)nc1 (stereo unspecified)	none (no result: RXFP1 antag, KCNH2 WT inh, PTHR1 agonist, KCNH2 3.1 block, RXFP1 agonist)
CCOC(=O)CSc1nc2c(sc(=S)n2-c2ccc(CC)cc2)c(=O)[nH]1	GRP78 ERSR act 40µM
Cn1cnnc1SCCn1c(N2CCCCC2)nc2c1c(=O)[nH]c(=O)n2C	none
Cc1cc(C)c2cc(C)c(SCC(=O)NCc3ccco3)nc2c1	none
COc1ccc(CN2CCC(n3nccc3NC(=O)c3cccc(F)c3)CC2)cc1O	KCNH2 WT inh -109, KCNH2 3.1 block -110
Cc1nc(-c2ccccc2)sc1-c1ccn[nH]1	none
Nc1nc2ccccc2n1CCOc1ccc(Cl)cc1	KCNH2 3.1 block -84
O=C(COC(=O)c1ccccc1NCCO)Nc1cccc(S(=O)(=O)NC2=NCCCCC2)c1	none
OC(COc1ccccc1)CN1CCCCC1 (stereo unspecified)	none (no result: KCNH2 3.1 block, RXFP1 agonist)
C#Cc1cccc(NC(=O)c2ccc3c(c2)C(=O)N(Cc2cccnc2)C3=O)c1	RXFP1 antag -88 (no result: KCNH2 3.1 block)
CCN(CC1CCCN(CCc2cccc(F)c2)C1)C(=O)c1ccc(CSC)o1 (stereo unspecified)	KCNH2 3.1 block -84
CCOC(=O)C1(CCOc2ccccc2)CCN(Cc2cnc(SC)nc2)CC1	none
O=S(=O)(c1ccc(Cl)cc1)N1CCC(n2cnc3cc(C(F)(F)F)ccc32)CC1	KCNH2 3.1 block -83 (no result: RXFP1 agonist)
COc1ccc(CN(C)CC(O)COC(c2ccccc2)c2ccccc2)c(OC)c1OC (stereo unspecified)	KCNH2 WT inh inconclusive, KCNH2 3.1 block -86.4
CCCNC(=O)c1ccc(N2CCC3(CC2)CC(c2cccc(Br)c2)=NO3)c([N+](=O)[O-])c1	KCNH2 WT inh -129, KCNH2 3.1 block -80 (no result: RXFP1 antag)
C=CCn1c(SCCOc2ccc(OC)cc2)nnc1C(C)NC(=O)Cc1ccc(OC)cc1 (stereo unspecified)	KCNH2 3.1 block -101
O=C(C(Br)=Cc1ccccc1)c1ccccc1	RXFP1 antag -91.3 (no result: RXFP1 agonist)
CC(C)COC(=O)N(C)C[C@H]1OCc2cn(nn2)CCCC(=O)N([C@H](C)CO)C[C@@H]1C	none (no result: RXFP1 agonist)
O=C(Nc1ccc(N2CCN(C(=O)c3ccc(Cl)cc3)CC2)cc1)c1ccc2c(c1)OCCO2	KCNH2 3.1 block -78.8
COc1ccc(S(=O)(=O)N(CC(=O)N/N=C/c2cccs2)c2ccc(C)cc2)cc1OC	none
CCn1nc(C)c(CN2CCC(n3nccc3NC(=O)c3ccccc3OC)CC2)c1C	none
CC(C)Oc1ccc(NC(=O)Oc2ccccc2)cc1	KCNH2 3.1 block -207
O=C(COC(=O)c1ccc(-n2cnnn2)cc1)c1ccc(Br)cc1	KCNH2 WT inh inconclusive, KCNH2 3.1 block -83.2
